From PubChem
Only some compounds are listed: those with a hit (about 9.2% of all), similar ones and a draw of the others.
NPC1 promoter act: NPC1 promoter activation; Potency, µM (top dose mostly 9.22 µM), inactives show at the highest dose activation, actives largely listed as activators; Huh7 NPC1 promoter luciferase reporter, 24 h; actives 2.4% (n = 320,000); also: % of control where 0% means no effect; nearly all actives have a fitted effect of over 60% in size
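Readout is luciferase luminescence, reflecting NPC1 promoter activation in stably transfected Huh7 cells after 24 h compound exposure at 37 °C in reduced-serum medium with 10% FBS.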
ELG1 repair inh: blocks ELG1-dependent DNA repair in HEK293T cells; HEK293T ELG1-luciferase reporter, luminescence, 16 h; DNA damage induced by 5-fluorouridine; Potency, µM (series often up to 46.1 µM), without a hit: top-dose activity change, negative = inhibition, actives largely listed as inhibitors; actives 2.3% (n = 330,000); also: % is scaled to controls: 0 for no effect and ±100 for the full control effect; nearly all actives have a fitted effect of over 55% in size
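Quantitative HTS, concentration-response format. 2,000 cells/well co-treated with 5-fluorouridine and compound, 16 hr in 5% CO2 at 37 °C; ONE-Glo luminescence read after 30 min.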
FLuc counter: counter-screen for miR-21 project: firefly luciferase inhibitors or activators; purified FLuc, Km substrates, luminescence inhibition; Potency, µM (doses to about 57.5 µM), without a hit: at the top dose activity change, negative = inhibition, actives largely listed as inhibitors; actives 6.9% (n = 360,000);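 also: plate controls were vehicle for no effect and reference inhibitor for full effect; nearly all actives have a fitted effect of over 55% in size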
Target sequence (P08659 whole entry, looked up): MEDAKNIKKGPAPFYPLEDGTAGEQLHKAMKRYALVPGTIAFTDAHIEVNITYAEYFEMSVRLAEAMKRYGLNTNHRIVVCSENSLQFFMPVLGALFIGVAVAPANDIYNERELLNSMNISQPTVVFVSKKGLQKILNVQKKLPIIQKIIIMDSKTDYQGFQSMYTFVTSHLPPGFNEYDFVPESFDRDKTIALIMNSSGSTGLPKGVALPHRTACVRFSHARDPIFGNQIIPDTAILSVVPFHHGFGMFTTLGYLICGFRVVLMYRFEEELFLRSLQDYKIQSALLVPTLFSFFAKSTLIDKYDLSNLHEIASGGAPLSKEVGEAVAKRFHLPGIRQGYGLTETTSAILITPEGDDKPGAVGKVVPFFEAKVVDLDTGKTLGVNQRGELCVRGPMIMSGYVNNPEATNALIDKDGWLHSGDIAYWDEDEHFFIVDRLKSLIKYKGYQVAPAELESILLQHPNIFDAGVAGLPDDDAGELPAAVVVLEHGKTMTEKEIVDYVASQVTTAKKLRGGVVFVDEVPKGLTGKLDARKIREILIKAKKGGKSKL
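Purified P. pyralis luciferase (10nM final) with 10uM D-luciferin and 10uM ATP (Km levels) in 50mM Tris acetate pH 7.5, 10mM Mg acetate, 0.01% Tween-20, 0.05% BSA; qHTS 6-point titration, ~60 µM downward; luminescence read.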
Rab9 promoter act: activators of Rab9 promoter; Huh7 Rab9 promoter-luciferase reporter, luminescence, 24 h; Potency, µM (titrated, usually from 9.22 µM), for the others: top-dose activation, negative = inhibition, most hits filed as activators; actives 2.8% (n = 320,000); AID 485297; also: % of control where 0% means no effect; nearly all actives have a fitted effect of over 60% in size
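Quantitative HTS format; Huh7 Rab9-luciferase reporter cells (1500/well) receive compound 2 h post-plating, incubate 24 h at 37 °C, then get luciferase reagent for 10 min before luminescence reading.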
ELG1 genotox: genotoxicity induction in ELG1-luciferase HEK293T cells; actives 1.3% (n = 330,000); Potency, µM (series often up to 46 µM), for the others: at the top dose activity change, positive = activation, most hits filed as activators; HEK293T ELG1-luciferase reporter, luminescence, 16 h; also: % of control where 0% means no effect; nearly all actives have a fitted effect of over 60% in size
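Step 1: seed 2,000 HEK293T ELG1-luciferase cells per well. Step 2: add compound or DMSO, incubate 16 hr at 37 °C. Step 3: ONE-Glo, 30 min at room temperature, read luminescence.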
SMN2 splice up: increases expression of the SMN2 splice variant | HEK293 SMN2-luciferase splicing reporter, luminescence, 30-36 h | Potency, µM (titrated, usually from 46.1 µM), without a hit: at the top dose activity change, positive = activation, most hits filed as activators | actives 2.8% (n = 210,000); also: % of control where 0% means no effect; nearly all actives have a fitted effect of over 55% in size
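HEK293 cells carry an SMN2 minigene-luciferase reporter in which exon 7 inclusion puts luciferase in frame. Cells were seeded at 2000 cells/well, attached for 10-12 hours, then exposed to compounds for 30-36 hours at 37C before ONE-Glo luminescence.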
Numbers without * were called inactive; ? = inconclusive; nt = no result shown; [ ] = remark or other dose. Calls follow the shape of the dose curve; as a rule, active = well fitted curve in the direction sought with a large enough effect; inconclusive = small, poorly fitted or top-dose-only effect, or another doubt; inactive = no such curve, though single readings can be large; an effect the other way counts as inactive or inconclusive. Potency is read from the fitted curve at half-maximal effect.

SMILES	NPC1 promoter act	ELG1 repair inh	FLuc counter	Rab9 promoter act	ELG1 genotox	SMN2 splice up
COc1ccc(CS(=O)(=O)c2ncn[nH]2)cc1	2%	11%	4%	-2%	-3%	nt
Cc1cc(/C=C2\C(=N)N3N=C(S(C)(=O)=O)SC3=NC2=O)c(C)n1Cc1ccccc1	-4%	-17%	17µM*	-4%	1%	-15%
COc1cccc(C(=O)O/N=C(\N)c2ccc(C)cc2)c1	3.2µM*	?	1.9µM*	26%	?	nt
CC(=O)N1CCc2cc(Br)cc(S(=O)(=O)N3CCC(C(=O)Nc4cccc(C)c4C)CC3)c21	nt	nt	2%	nt	nt	-6%
Cc1cc(C)cc(NC(=O)CSCc2cc(=O)n3ccsc3n2)c1	-1%	5%	0%	-7%	-1%	nt
CCN(c1ccccc1)S(=O)(=O)c1ccc(OC)c(NC(=O)C2=NN(c3ccccc3)C(=O)CC2)c1	-3%	?	0%	-9%	-2%	nt
CCc1nn2c(-c3ccco3)ccnc2c1-c1ccc(F)cc1	nt	nt	11µM*	nt	nt	-4%
Cc1[nH]c2ccccc2c1/C=N\NC(=O)CNc1ccc2c(c1)OCO2	1%	3%	11µM*	-6%	0%	-8%
CCN(Cc1ccccc1)C(=O)c1ccc(C(=O)N(CC)Cc2ccccc2)cc1	-11%	-3%	8%	-7%	-4%	nt
CCN(c1ccccc1)S(=O)(=O)c1ccc(NC(=S)NC(=O)c2cccs2)cc1	-2%	13µM*	-1%	-4%	-14%	-32%
COc1ccc2c(c1)c(=O)c(S(=O)(=O)c1ccc(F)cc1)cn2Cc1ccccc1Cl	nt	nt	1%	nt	nt	-4%
COc1cc(/C=C(\C#N)c2nc3ccccc3c(=O)[nH]2)cc(OC)c1OC	nt	nt	-6%	nt	nt	nt
S=C(NCc1ccccc1)Nc1ccc(Oc2ccccc2)cc1	-5%	-20%	-21%	-3%	-7%	nt
CCn1nc(NC(C)=O)c2cc3cccc(C)c3nc21	-1%	-4%	-2%	0%	1%	nt
Cc1nnc(NC(=O)c2ccc(C)c(S(=O)(=O)N3CCOCC3)c2)s1	nt	nt	?	nt	nt	5%
CCOC(=O)c1nn(-c2ccc(C)c(C)c2)cc1O	?	?	4.3µM*	15%	6.5µM*	0%
Cc1ccc(-n2c(C)cc(C=C(C#N)C#N)c2C)cc1	3%	?	19µM*	1%	0%	-16%
COc1ccc(NC(=O)Nc2cccnc2)cc1	24%	?	17µM*	25%	23%	24%
CCOC(=O)Cn1c(=O)n(CC2CCCO2)c2nc(-c3ccccc3Cl)nc(C(N)=O)c21 (stereo not given)	nt	nt	0%	nt	nt	nt
O=C(Nc1cccc(F)c1)c1ccc(-c2ccccc2C(F)(F)F)o1	-4%	24%	?	3%	9%	0%
COc1ccc(O[C@H]2C=C[C@@H](c3ccccc3)O[C@@H]2COC(=O)CC/C(C)=N/O[C@H](C)c2cn([C@@H]3COC[C@H]3O)nn2)cc1	-8%	26µM*	0%	0%	-7%	-34%
CCCc1cc(=O)[nH]c(Nc2ccc(C)c(O)c2)n1	nt	nt	-8%	nt	nt	-10%
CCC1(c2ccc(F)cc2)NC(=O)N(CC(=O)Nc2ccc(-c3nc4ccc(C)cc4s3)cc2)C1=O (stereo not given)	2.8µM*	?	3.4µM*	1.4µM*	?	4µM*
CCc1nnc(NC(=O)c2ccncc2)s1	-2%	?	-17%	1%	8%	-3%
O=C(CNC(=O)c1cccc(Br)c1)N/N=C/c1ccc2c(c1)OCO2	0%	21%	17µM*	2%	?	nt
SMILES	NPC1 promoter act	ELG1 repair inh	FLuc counter	Rab9 promoter act	ELG1 genotox	SMN2 splice up
COc1ccc(OC)c(NC(=O)CCNS(=O)(=O)c2cc(Br)cnc2N)c1	-2%	8%	-1%	5%	-3%	nt
CC(C)CNS(=O)(=O)c1cc(C(=O)OCC(=O)c2ccc3c(c2)OCCO3)c(Cl)cc1Cl	-1%	-2%	12µM*	-14%	4%	-8%
O=C(Nn1c(O)c(C=C2N=c3ccccc3=N2)sc1=S)c1ccccc1	0%	0%	6µM*	-4%	6%	0%
NC(=O)c1c(NC(=O)c2ccccc2)sc2c1CCC2	2µM*	?	4.8µM*	3.2µM*	5.8µM*	nt
CCN(CC(=O)Nc1ccccc1C(=O)Nc1ccccc1)Cc1nc2ccccc2c(=O)[nH]1	-3%	10µM*	1%	-4%	-12%	13%
COc1cc(Cl)ccc1OCc1cc(C(=O)N2CCC(N(C)C)C2)no1 (stereo not given)	1%	15%	-17%	-3%	4%	nt
CN(C)CCCNC(=O)c1ccc(-c2cc(O)c3ncccc3c2)cc1	-4%	?	-3%	-6%	14%	nt
C=CCn1cccc(C(=O)Nc2cc(OC)c(OC)c(OC)c2)c1=O	-3%	-3%	-7%	-2%	4%	10%
CN(C)c1ccc(NC(=S)NC(=O)/C=C/c2ccc(Cl)cc2)cc1	16%	?	4.8µM*	21%	11%	44%
Oc1cccc(Nc2nc(NCC3CCCO3)c3ccccc3n2)c1 (stereo not given)	2%	21µM*	?	-6%	-24%	1%
COc1cc(OC)c(OC)cc1/C=C1/Cc2ccccc2C1=O	-9%	8%	5%	-4%[1.84 µM]	3%	nt
Cc1ccc(S(=O)(=O)NC(C)(C)CSc2nnc(Nc3ccccc3)s2)cc1	-4%	23µM*	-6%	0%	-29%	-32%
CC(C)(C)c1nnc(NC(=O)c2cccs2)s1	2.8µM*	?	11µM*	2.8µM*	?	nt
Cc1ccsc1CCNC(=O)C1CCC(=O)N(CCc2cccc(F)c2)C1 (stereo not given)	2.8µM*	?	21µM*	2.5µM*	?	nt
COc1cc(/C=N/NC(=O)c2cc(-c3c(C)nn(-c4ccccc4)c3C)n[nH]2)ccc1O	6%	?	?	20%	-9%	nt
